The values below come from PMC7862700, “An all-to-all approach to the identification of sequence-specific readers for epigenetic DNA modifications on cytosine”.

Assay in all cases: DAPPL (digital affinity profiling via proximity ligation, sequencing); 10 mM Tris-HCl pH 7.5, 50 mM NaCl, 1 mM DTT, 4% glycerol, room temperature, 30 min; GST-TFs on glutathione beads, 16-mer random dsDNA library, 0.1% formaldehyde crosslink after washing; high values mean tight binding
Common to all, as to conditions: protein: recombinant; tags: N-terminal GST; dsDNA, one strand shown

One test concerns the target T1, FLI1 (Homo sapiens, UniProt Q01543 1-452).
T1 sequence: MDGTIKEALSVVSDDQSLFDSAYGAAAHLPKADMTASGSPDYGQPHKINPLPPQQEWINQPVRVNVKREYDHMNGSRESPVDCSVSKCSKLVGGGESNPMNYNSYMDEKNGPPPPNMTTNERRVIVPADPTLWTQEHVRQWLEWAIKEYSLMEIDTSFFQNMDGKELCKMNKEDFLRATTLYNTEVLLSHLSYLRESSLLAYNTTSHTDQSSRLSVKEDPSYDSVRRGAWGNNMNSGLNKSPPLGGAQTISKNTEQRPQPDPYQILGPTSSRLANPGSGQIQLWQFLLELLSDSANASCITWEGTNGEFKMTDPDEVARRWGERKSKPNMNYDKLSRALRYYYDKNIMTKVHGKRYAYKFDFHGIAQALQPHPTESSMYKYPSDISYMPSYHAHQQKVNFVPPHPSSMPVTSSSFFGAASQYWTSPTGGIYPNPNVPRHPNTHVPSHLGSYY
In outline: (§1)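 Human transcription factors fused to GST were expressed in yeast, captured on glutathione beads, given DNA barcodes and pooled with a GST-only negative control. Pools were incubated with 200 nmole of a 16-mer random double-stranded DNA library in Tris/NaCl/DTT/glycerol buffer at room temperature for 30 min. They were then washed, crosslinked with 0.1% formaldehyde, proximity-ligated (BsaI/T4 ligase, 1 h, 37 °C), PCR-amplified and sequenced on an Illumina NextSeq500. Binding signal is each 6-mer's read frequency for a factor divided by its frequency for the GST control.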

The target in a further test is T2, ELK1 (Homo sapiens, UniProt P19419 1-428).
T2 sequence: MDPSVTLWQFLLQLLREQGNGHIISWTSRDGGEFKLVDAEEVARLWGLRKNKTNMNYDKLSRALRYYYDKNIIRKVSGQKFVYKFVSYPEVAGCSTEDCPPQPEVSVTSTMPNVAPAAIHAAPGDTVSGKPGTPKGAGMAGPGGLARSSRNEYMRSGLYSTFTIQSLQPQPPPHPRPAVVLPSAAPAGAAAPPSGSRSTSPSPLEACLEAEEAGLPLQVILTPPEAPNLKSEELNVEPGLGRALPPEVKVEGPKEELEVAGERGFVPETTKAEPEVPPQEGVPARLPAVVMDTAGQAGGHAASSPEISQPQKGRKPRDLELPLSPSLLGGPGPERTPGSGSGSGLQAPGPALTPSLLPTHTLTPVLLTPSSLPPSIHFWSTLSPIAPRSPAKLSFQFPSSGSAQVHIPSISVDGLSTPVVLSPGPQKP
An outline of the steps:
as §1

The next test addresses T3, GABPA (Homo sapiens, UniProt Q06546 1-454).
T3 sequence: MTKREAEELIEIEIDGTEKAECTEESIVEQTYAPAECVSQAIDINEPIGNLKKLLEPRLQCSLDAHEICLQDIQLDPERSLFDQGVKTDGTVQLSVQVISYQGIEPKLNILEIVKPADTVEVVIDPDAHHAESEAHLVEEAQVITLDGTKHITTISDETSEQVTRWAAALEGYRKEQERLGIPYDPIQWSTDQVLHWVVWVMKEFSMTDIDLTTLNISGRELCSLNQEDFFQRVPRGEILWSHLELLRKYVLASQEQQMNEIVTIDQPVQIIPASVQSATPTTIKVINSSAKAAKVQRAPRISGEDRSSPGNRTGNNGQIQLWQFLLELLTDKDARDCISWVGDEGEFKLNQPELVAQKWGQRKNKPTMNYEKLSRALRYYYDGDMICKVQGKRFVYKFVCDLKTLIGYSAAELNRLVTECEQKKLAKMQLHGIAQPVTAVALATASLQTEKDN
An outline of the steps: as §1

The next test addresses T4, ERG (Homo sapiens, UniProt P11308 1-479).
T4 sequence: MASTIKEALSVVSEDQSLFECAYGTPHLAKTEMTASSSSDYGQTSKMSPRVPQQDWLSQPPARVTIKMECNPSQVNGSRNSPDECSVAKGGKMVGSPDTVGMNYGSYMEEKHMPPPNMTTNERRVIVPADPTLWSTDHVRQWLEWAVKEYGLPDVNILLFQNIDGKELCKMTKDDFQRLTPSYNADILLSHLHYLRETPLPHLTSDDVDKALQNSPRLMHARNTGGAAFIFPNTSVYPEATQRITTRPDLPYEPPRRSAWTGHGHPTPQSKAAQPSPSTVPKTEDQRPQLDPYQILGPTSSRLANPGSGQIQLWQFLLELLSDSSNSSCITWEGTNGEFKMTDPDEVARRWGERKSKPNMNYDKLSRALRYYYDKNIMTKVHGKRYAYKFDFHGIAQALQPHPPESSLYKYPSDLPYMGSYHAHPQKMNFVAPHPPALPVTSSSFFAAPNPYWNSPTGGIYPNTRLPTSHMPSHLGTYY
An outline of the steps: as §1

Another test concerns the target ELF1 (Homo sapiens, UniProt P32519 1-619). An outline of the steps: as §1
The next test concerns the target T5, EHF (Homo sapiens, UniProt Q9NZC4 1-300).
T5 sequence: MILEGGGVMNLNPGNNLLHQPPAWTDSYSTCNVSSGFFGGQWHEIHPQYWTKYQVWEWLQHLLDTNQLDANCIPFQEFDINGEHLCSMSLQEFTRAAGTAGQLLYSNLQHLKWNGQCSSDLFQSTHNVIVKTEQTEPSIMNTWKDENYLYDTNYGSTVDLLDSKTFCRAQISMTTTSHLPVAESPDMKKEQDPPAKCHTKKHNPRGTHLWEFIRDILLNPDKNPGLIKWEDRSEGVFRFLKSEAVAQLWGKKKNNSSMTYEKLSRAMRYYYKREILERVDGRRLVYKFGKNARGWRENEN
An outline of the steps: as §1

Another test concerns the target SPI1 (Homo sapiens, UniProt P17947 1-270). In outline:
as §1

In another test the target is SPIB (Homo sapiens, UniProt Q01892 1-262). An outline of the steps:
as §1

In the next test the target is T6, ELK3 (Homo sapiens, UniProt P41970 1-407).
T6 sequence: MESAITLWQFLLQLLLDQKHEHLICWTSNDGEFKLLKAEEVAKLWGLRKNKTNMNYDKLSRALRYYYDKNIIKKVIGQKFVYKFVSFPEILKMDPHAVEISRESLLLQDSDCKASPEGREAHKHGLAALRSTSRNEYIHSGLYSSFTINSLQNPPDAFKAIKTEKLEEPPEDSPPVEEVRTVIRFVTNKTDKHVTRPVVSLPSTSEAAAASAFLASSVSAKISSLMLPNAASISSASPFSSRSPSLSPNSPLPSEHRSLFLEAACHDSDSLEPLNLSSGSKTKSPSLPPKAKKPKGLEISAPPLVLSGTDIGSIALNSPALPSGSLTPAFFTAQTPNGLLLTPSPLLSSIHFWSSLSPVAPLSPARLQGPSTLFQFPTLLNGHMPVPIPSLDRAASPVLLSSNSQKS
In outline: as §1

Chain of SPIB (Q01892 whole entry): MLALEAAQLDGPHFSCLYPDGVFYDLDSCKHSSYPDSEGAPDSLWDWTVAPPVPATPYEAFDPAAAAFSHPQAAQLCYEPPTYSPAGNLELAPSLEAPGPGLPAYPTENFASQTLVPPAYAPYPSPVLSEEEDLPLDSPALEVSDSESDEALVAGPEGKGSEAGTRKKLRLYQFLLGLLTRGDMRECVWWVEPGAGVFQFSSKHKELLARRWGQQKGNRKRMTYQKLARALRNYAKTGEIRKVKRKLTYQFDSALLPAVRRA
Chain of ELF1 (P32519 whole entry): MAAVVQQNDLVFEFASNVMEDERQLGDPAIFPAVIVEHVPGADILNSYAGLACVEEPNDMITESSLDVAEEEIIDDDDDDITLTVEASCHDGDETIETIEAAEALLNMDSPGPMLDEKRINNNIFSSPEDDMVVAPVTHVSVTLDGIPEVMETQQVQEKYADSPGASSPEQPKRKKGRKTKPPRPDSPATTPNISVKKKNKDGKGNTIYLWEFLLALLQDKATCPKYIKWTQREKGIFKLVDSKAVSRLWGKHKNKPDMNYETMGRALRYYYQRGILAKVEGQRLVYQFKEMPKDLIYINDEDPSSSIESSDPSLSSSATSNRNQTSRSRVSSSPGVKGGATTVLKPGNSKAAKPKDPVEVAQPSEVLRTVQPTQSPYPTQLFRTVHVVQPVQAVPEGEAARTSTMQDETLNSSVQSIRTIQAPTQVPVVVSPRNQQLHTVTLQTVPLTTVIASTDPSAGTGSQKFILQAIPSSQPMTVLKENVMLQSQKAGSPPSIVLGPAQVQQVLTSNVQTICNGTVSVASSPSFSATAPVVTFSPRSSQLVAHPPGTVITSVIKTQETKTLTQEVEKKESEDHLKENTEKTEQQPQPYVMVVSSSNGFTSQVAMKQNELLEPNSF

Turning to TAATCT, the binding signal with FLI1 was 1.39 fold enrichment (6-mer frequency, TF over GST control); in the test with ELK1, 1.34 fold enrichment (6-mer frequency, TF over GST control); with GABPA, 1.33 fold enrichment (6-mer frequency, TF over GST control); in the test with ERG it was 1.38 fold enrichment (6-mer frequency, TF over GST control); with ELF1, 1.4 fold enrichment (6-mer frequency, TF over GST control); in the test with EHF, 1.44 fold enrichment (6-mer frequency, TF over GST control). For the same sequence, the binding signal in the test with SPI1 is 1.33 fold enrichment (6-mer frequency, TF over GST control); with SPIB, 1.4 fold enrichment (6-mer frequency, TF over GST control); with ELK3 it was 1.46 fold enrichment (6-mer frequency, TF over GST control).
With CATCTC, the binding signal in the test with FLI1 was 1.42 fold enrichment (6-mer frequency, TF over GST control); with ELK1 it was 1.3 fold enrichment (6-mer frequency, TF over GST control); with GABPA it was 1.34 fold enrichment (6-mer frequency, TF over GST control); in the test with ERG it was 1.24 fold enrichment (6-mer frequency, TF over GST control); in the test with ELF1, 1.37 fold enrichment (6-mer frequency, TF over GST control); with EHF, 1.31 fold enrichment (6-mer frequency, TF over GST control). For the same sequence, the binding signal was 1.36 fold enrichment (6-mer frequency, TF over GST control) in the test with SPI1; 1.26 fold enrichment (6-mer frequency, TF over GST control) with SPIB; 1.22 fold enrichment (6-mer frequency, TF over GST control) in the test with ELK3.
AACAAT: the binding signal with FLI1 is 1.31 fold enrichment (6-mer frequency, TF over GST control); with ELK1, 1.29 fold enrichment (6-mer frequency, TF over GST control); with GABPA, 1.32 fold enrichment (6-mer frequency, TF over GST control); in the test with ERG, 1.28 fold enrichment (6-mer frequency, TF over GST control); in the test with ELF1 it was 1.29 fold enrichment (6-mer frequency, TF over GST control); with EHF, 1.26 fold enrichment (6-mer frequency, TF over GST control). The binding signal was 1.32 fold enrichment (6-mer frequency, TF over GST control) with SPI1; 1.29 fold enrichment (6-mer frequency, TF over GST control) with SPIB; 1.32 fold enrichment (6-mer frequency, TF over GST control) with ELK3.
For the sequence CTTGGG, the binding signal with FLI1 was 1.24 fold enrichment (6-mer frequency, TF over GST control); with ELK1, 1.38 fold enrichment (6-mer frequency, TF over GST control); with GABPA it was 1.36 fold enrichment (6-mer frequency, TF over GST control); in the test with ERG, 1.29 fold enrichment (6-mer frequency, TF over GST control); with ELF1 it was 1.26 fold enrichment (6-mer frequency, TF over GST control); with EHF, 1.14 fold enrichment (6-mer frequency, TF over GST control). In addition, the binding signal with SPI1 was 1.29 fold enrichment (6-mer frequency, TF over GST control); with SPIB, 1.39 fold enrichment (6-mer frequency, TF over GST control); with ELK3 it was 1.47 fold enrichment (6-mer frequency, TF over GST control).
As to TATGCT, the binding signal with FLI1 is 1.28 fold enrichment (6-mer frequency, TF over GST control); with ELK1 it was 1.28 fold enrichment (6-mer frequency, TF over GST control); with GABPA it was 1.32 fold enrichment (6-mer frequency, TF over GST control); with ERG it was 1.26 fold enrichment (6-mer frequency, TF over GST control); with ELF1, 1.29 fold enrichment (6-mer frequency, TF over GST control); in the test with EHF it was 1.33 fold enrichment (6-mer frequency, TF over GST control). In addition, the binding signal in the test with SPI1 was 1.41 fold enrichment (6-mer frequency, TF over GST control); with SPIB, 1.33 fold enrichment (6-mer frequency, TF over GST control); in the test with ELK3, 1.22 fold enrichment (6-mer frequency, TF over GST control).
Consider CTTCTG, for which the binding signal was 1.48 fold enrichment (6-mer frequency, TF over GST control) with FLI1; 1.34 fold enrichment (6-mer frequency, TF over GST control) in the test with ELK1; 1.26 fold enrichment (6-mer frequency, TF over GST control) in the test with GABPA; 1.3 fold enrichment (6-mer frequency, TF over GST control) with ERG; 1.34 fold enrichment (6-mer frequency, TF over GST control) in the test with ELF1; 1.27 fold enrichment (6-mer frequency, TF over GST control) with EHF. In addition, the binding signal is 1.36 fold enrichment (6-mer frequency, TF over GST control) with SPI1; 1.32 fold enrichment (6-mer frequency, TF over GST control) in the test with SPIB; 1.4 fold enrichment (6-mer frequency, TF over GST control) in the test with ELK3.
Regarding TACCTT, the binding signal was 1.36 fold enrichment (6-mer frequency, TF over GST control) with FLI1; 1.33 fold enrichment (6-mer frequency, TF over GST control) with ELK1; 1.36 fold enrichment (6-mer frequency, TF over GST control) with GABPA; 1.42 fold enrichment (6-mer frequency, TF over GST control) with ERG; 1.3 fold enrichment (6-mer frequency, TF over GST control) with ELF1; 1.47 fold enrichment (6-mer frequency, TF over GST control) with EHF. The binding signal in the test with SPI1 was 1.33 fold enrichment (6-mer frequency, TF over GST control); with SPIB it was 1.42 fold enrichment (6-mer frequency, TF over GST control); with ELK3 it was 1.23 fold enrichment (6-mer frequency, TF over GST control).
